USP2a inh: qHTS Assay for Inhibitors of Ubiquitin-specific Protease USP2a Using CHOP2 as the Reporter | actives 0.01% (n = 330,000) | USP2 core, Ub-CHOP2 coupled fluorogenic reporter, 485/531 | Potency, µM (top dose mostly 38.3 µM), for the others: at the highest dose activity change, negative = inhibition, hits mostly inhibitors | Ubiquitin carboxyl-terminal hydrolase 2 (Homo sapiens), O75604 | AID 463254, 2010;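 further: plate controls were DMSO wells for no effect and full inhibition by NEM control for full effect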
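USP2 core (10nM final) preincubated 30min RT with compound in 20mM Tris-HCl pH 8.0, 2mM CaCl2, 2mM beta-mercaptoethanol, 0.05% CHAPS; 25nM Ub-CHOP2 plus 25nM reporter substrate added, fluorescence (Ex485/Em531) read after 60min.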
GALK inhibitor: qHTS Assay for Inhibitors of Human Galactokinase (GALK); P51570; Purified GALK, Kinase-Glo residual ATP luminescence; Potency, µM (highest dose often 57.5 µM), for the others: at the highest dose activity change, negative = inhibition, hits mostly inhibitors; actives 0.007% (n = 270,000); AID 1868, 2009; further: on the % scale 0 is the no-effect control and ±100 the full control effect
Target sequence (P51570 whole entry, looked up): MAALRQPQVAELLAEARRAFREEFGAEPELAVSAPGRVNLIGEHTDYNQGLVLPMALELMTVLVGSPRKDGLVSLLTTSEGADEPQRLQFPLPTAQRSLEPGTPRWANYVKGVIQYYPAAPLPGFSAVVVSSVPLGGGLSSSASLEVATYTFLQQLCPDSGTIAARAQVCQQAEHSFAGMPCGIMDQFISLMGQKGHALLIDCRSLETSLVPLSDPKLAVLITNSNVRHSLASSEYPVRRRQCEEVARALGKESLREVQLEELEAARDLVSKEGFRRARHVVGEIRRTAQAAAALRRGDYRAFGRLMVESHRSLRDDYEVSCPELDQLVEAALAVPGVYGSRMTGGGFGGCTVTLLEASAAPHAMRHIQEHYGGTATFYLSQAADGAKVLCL
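Quantitative HTS: GALK 5 nM, ATP 35 uM, galactose 100 uM, 1 h room temperature, then luciferase-based ATP detection.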
ClpP mod: qHTS Assay for Activators of ClpP | ATP-dependent Clp protease proteolytic subunit (Bacillus subtilis (strain 168)), P80244 | purified B. subtilis ClpP, FRET peptide cleavage, 20 min | Potency, µM (series often up to 57.5 µM), without a hit: at the top dose activity change, negative = active | actives 1.9% (n = 340,000); active means well fitted falling curve with a large enough effect; inconclusive means small, poorly fitted or top-dose-only effect; inactive means no such curve, though single readings can be large or run the other way; further: the source files actives as falling curves though it sought activators and does not explain the sign; nearly all actives have a fitted effect of over 65% in size
Target sequence (P80244 whole entry, looked up): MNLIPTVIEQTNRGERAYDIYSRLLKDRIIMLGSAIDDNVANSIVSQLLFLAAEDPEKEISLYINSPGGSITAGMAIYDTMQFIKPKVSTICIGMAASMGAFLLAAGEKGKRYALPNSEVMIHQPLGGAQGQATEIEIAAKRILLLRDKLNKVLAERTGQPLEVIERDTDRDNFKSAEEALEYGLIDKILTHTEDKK
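Purified B. subtilis ClpP, 10 microg/mL final in Tris/HCl pH8 with KCl, BSA, glycerol and Tween-20, cleaved an Abz/nitrotyrosine-quenched decapeptide. Fluorescence (ex 320, em 430) was read at 0 and 20 min at room temperature. Delta was normalized to 5.8 microM ADEP and DMSO/no-enzyme controls.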
Eya2 phos inh: qHTS Assay for Inhibitors of the Phosphatase Activity of Eya2. Protein phosphatase EYA2 (Homo sapiens), O00167. recombinant Eya2, OMFP fluorescence dephosphorylation (OMFP is methylfluorescein phosphate). Potency, µM (titrated, usually from 76.9 µM), inactives show at the top dose activity, negative = inhibition, hits mostly inhibitors. actives 0.006% (n = 330,000); further: on the % scale 0 is the no-effect control and ±100 the full control effect
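Eya2 protein (added as 0.2 uM solution) was preincubated with compound for 10 min at ambient temperature in 50 mM HEPES pH 7.5, 50 mM NaCl, 5 uM MgCl2, 0.05% BSA, 1 mM DTT. OMFP (added at 50 uM) then reacted 10 min; fluorescence read at 485/525 nm.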
* hit, by the source's call; ? = inconclusive; nt = no result given. Many of the other results were omitted from the sample, so hits are more common in it than they were. Unless noted, the call rests on the fitted dose curve; in most records, active means well fitted inhibition curve with a large enough effect; inconclusive means small, poorly fitted or top-dose-only effect, or effect the other way; inactive means flat fitted curve, though single readings scatter. Potency means the concentration at half of the fitted maximal effect.

SMILES	USP2a inh	GALK inhibitor	ClpP mod	Eya2 phos inh
CCCCC1(CC(=O)OC)C(=O)N(c2ccccc2)N(c2ccccc2)C1=O	0%	2%	28µM*	-7%
CC(C)(C)C1CCC(=NNC(=S)Nc2cccnc2)CC1 (stereo not given)	0%	9%	nt	-3%
Cn1c(NNC(=O)c2ccc(C(C)(C)C)cc2)cc(=O)n(C)c1=O	-2%	0%	1%	-9%
Cc1ccc(-n2c(SCC(=O)NCc3ccco3)nc3nc4c(cc3c2=O)COC(C)(C)C4)cc1	-8%	1%	-4%	-11%
COc1ccccc1-c1coc2c(CN(C)C)c(O)ccc2c1=O	0%	0%	5%	1%
COC(=O)c1ccccc1S(=O)(=O)NNC(=O)C12CC3CC(CC(C3)C1)C2	0%	nt	1%	0%
CC1(C)CC(=O)C=C(Nc2ccccn2)C1	-2%	1%	0%	6%
CCN(CC(=O)Nc1c(F)cccc1F)C(=O)c1ccc(C(F)(F)F)cc1	-3%	4%	0%	-11%
CC(Oc1ccc(Cl)cc1Cl)C(=O)Nc1ccc2oc(-c3ccncc3)nc2c1 (stereo not given)	0%	0%	8.9µM*	-17%
CC1CCCCC1NC(=O)COC(=O)c1ccc([N+](=O)[O-])o1 (stereo not given)	1%	nt	nt	-25%
CCOc1ccccc1C(=O)Nc1c(C(=O)Nc2ccc(F)cc2)oc2ccccc12	nt	nt	32µM*	nt
CC(C)OC(=O)C1C(=O)CC(C)(O)C(C(=O)OC(C)C)C1c1cccnc1 (stereo not given)	-7%	0%	0%	4%
COC(=O)c1cc2c(C)c(C)c3ccccn3c-2c1C(=O)OC	?	-4%	2%	15%
O=C(CCCOc1ccccc1)NC1CCCc2ccccc21 (stereo not given)	-1%	0%	1%	2%
CC(C)OCCCNC(=O)Cn1c(-c2cccs2)cc2cc(F)ccc21	nt	nt	4%	nt
Cc1cccc(C=Nc2ccccc2C(N)=O)c1	3%	0%	22µM*	26%
CCCN1CCN(c2cc3c(cc2F)c(=O)c(S(=O)(=O)c2ccc(Cl)cc2)cn3C)CC1	nt	nt	16µM*	nt
CCOc1ccc2[nH]c(=O)c(CN(CCc3ccccc3)C(=O)N3CCOCC3)cc2c1	-3%	3%	3%	17%
CCOc1ccc(-n2cc(-c3ccccc3)c3c(NC4CCCC4)ncnc32)cc1	nt	nt	11µM*	nt
COc1cc(OC)cc(-c2nnc(Nc3nc4c(F)cccc4s3)o2)c1	-1%	1%	?	-14%
CCc1ccc(N(CC(=O)NC2CCCCC2)C(=O)CCC(=O)Nc2ccccn2)cc1	3%	14%	16µM*	-6%
COc1ccc(OCC(=O)Nc2cc(-c3nc4ccccc4s3)ccc2C)cc1	nt	nt	-28%	nt
O=C(NCc1cccnc1)c1nn(-c2ccc(Cl)cc2)nc1CO	nt	nt	28µM*	nt
CCc1ccc(CN2CCC(n3nccc3NC(=O)C3CCCC3)CC2)cc1	-1%	-4%	28µM*	-3%
CCC1(CC)NC(=O)N(CC(=O)N2CCc3ccccc32)C1=O	1%	nt	nt	-7%
SMILES	USP2a inh	GALK inhibitor	ClpP mod	Eya2 phos inh
CCOC(=O)Cn1c(=O)cnc2ccccc21	-1%	0%	?	-22%
CN(C)c1ccc(NC(=O)CSc2nc3ccccc3c(=O)n2CC2CCCO2)cc1 (stereo not given)	0%	0%	nt	-6%
Cc1ccc(NC(=O)CS(=O)CC(=O)NCC2OCCc3ccccc32)c(C)c1 (stereo not given)	4%	5%	-3%	-1%
C(=Nc1ccc(Nc2ccccc2)cc1)c1ccc2ccccc2c1	-10%	0%	14µM*	-6%
CCOC(=O)Nc1nnc(/C=C/c2ccc(OC)cc2)s1	2%	-1%	13µM*	-6%
CN(C)C=Nc1ncc2c3ccccc3n(Cc3ccccc3)c2c1C#N	-6%	5%	32µM*	-9%
CCCCCCn1c(N2CCC(C(N)=O)CC2)nc2c1c(=O)[nH]c(=O)n2C	0%	6%	-2%	-11%
O=C(COC(=O)c1cccc(F)c1)Nc1cccnc1Cl	-1%	-2%	25µM*	-4%
O=C(CN1C(=O)/C(=C\c2ccc(F)cc2)Oc2ccccc21)N1CCN(c2ccccn2)CC1	3%	1%	22µM*	-11%
CCc1nnc(NC(=O)CCC(=O)N2CCN(c3ccccn3)CC2)s1	2%	-2%	18µM*	-7%
COc1cccc(CNC(=O)c2cc(-c3ccc(Cl)s3)nc3ccccc23)c1	nt	nt	3.2µM*	nt
NC(=O)CC(NC(=O)c1ccc(Br)cc1)c1ccc(N2CCN(c3ccccc3)CC2)c([N+](=O)[O-])c1 (stereo not given)	0%	nt	1%	5%
C#CCOCCOCCOCCNc1nc(N2CCN(C(=O)CCCCCCCCCCNC(=O)[C@H](CCCN=C(N)N)n3cc(C[C@@H](C)CC)nn3)CC2)nc(N2CCN(C(=O)CCCCCCCCCCNC(=O)[C@@H]([C@H](C)CC)n3cc(CCCCCN)nn3)CC2)n1	10µM*	nt	nt	?
COC(=O)C1=C(C)Nc2nnnn2C1c1ccc(Cl)cc1Cl (stereo not given)	-1%	0%	-14%	-3%
CCN1CCN(c2cc3c(nn2)Oc2ccccc2N3C)CC1	4%	nt	28µM*	5%
Nc1ccc(C(=O)NCCCCCCNC(=O)c2ccc(N)cc2)cc1	-3%	5%	-3%	-6%
CCOC(=O)N1CCN(C(=O)c2cn(CC(C)C)c(=O)c3c2c2ccccc2n3C)CC1	-2%	-1%	25µM*	6%
N#Cc1cc(-c2ccccc2)c[nH]c1=O	1%	0%	7.9µM*	11%
CCn1cc(S(=O)(=O)c2ccccc2)c(=O)c2cc(F)c(N3CCCCCC3)cc21	nt	nt	32µM*	nt
COc1cccc(N2CC(C(=O)Nc3nnc(SCc4cccnc4)s3)CC2=O)c1 (stereo not given)	0%	0%	13µM*	-22%
c1ccc2c(c1)NC(c1ccncc1)n1c-2nc2ccccc21 (stereo not given)	9%	0%	28µM*	-20%
CCCN(Cc1cc2cc(OC)ccc2[nH]c1=O)C(=O)c1ccncc1	-8%	-1%	32µM*	6%
CCN(CC)C(=O)C1=C(C)Nc2nc3ccccc3n2C1c1ccc(Br)cc1 (stereo not given)	nt	nt	-22%	nt
CCC(C)(C)n1nnnc1C(C(C)C)N(Cc1ccco1)Cc1cc2cc3c(cc2[nH]c1=O)OCO3 (stereo not given)	4%	-2%	32µM*	-17%
FC(F)(F)c1cc(-c2ccco2)nc2ncnn12	3%	2%	28µM*	0%
COc1ccc(NC(=O)Cc2nnc(SCC(=O)Nc3cc(C)ccc3OC)n2C)cc1	nt	-3%	25µM*	nt
COc1ccc(-c2[nH]c(-c3ccc(Cl)cc3)nc2SCC(=O)NCC2CCCO2)cc1 (stereo not given)	nt	nt	25µM*	nt
CCN1CCN(CCCNC(=O)Cn2c(-c3cccs3)cc3ccccc32)CC1	nt	nt	10µM*	nt
Cc1cccc(C(=O)N2CCN(c3ccccn3)CC2)c1	-2%	-2%	-22%	4%
Cc1nn(-c2ccccn2)c2c1-c1nc(N3CCOCC3)ncc1CC2	1%	-1%	3%	21%
